# Efflux pump mplx: blocks antifungal efflux pumps in multiplex yeast assay; S. cerevisiae Candida pump triplex, Nile Red efflux; inhibition, % at 10 µM; 0.44% of 330,000 active; AID 485275;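 active = plate passing quality check with inhibition over a set limit, or well fluorescence over plate mean plus 4 SD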;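 also: Nile Red retained in pooled yeast measured as flow cytometry median fluorescence; 0% = buffer negative control and 100% = Enniatin B positive control; higher means more Nile Red kept so more efflux inhibition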
# MLLE-PAM2 inh: blocks PAM2 peptide binding to the PABP1 MLLE domain; AID 588489; P11940; 0.36% of 360,000 active; inhibition, % at 20 µM; GST-MLLE / FITC-PAM2 fluorescence polarization; in the data active = inhibition above about 35%, passing the limit was not always enough;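 also: plate controls were DMSO wells with GST-MLLE for no effect and wells lacking GST-MLLE protein for full effect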
# UBC9 SUMO inh: SUMOylation inhibition | P63279 | HTRF SUMOylation assay, SAE1/SAE2 + UBC9, in vitro | 0.36% of 290,000 active | AID 2006 | inhibition, % at 35 µM; in the data active = inhibition above about 50%, passing the limit was not always enough
# ALR inh: human ALR oxidase inhibition via reduced H2O2 | purified ALR, DTT oxidation, H2O2 HRP-luminol luminescence | AID 485317 | P55789 | 3.8% of 290,000 active | inhibition, % (test concentration not listed);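 active = mean replicate inhibition above about 79%, with every replicate also reaching it, limit read from the data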
# PABP polyA inh: PABP-poly(A) binding inhibition. P11940. PABP-poly(A) RNA binding, fluorescence polarization. inhibition, % at 35 µM. 1% of 290,000 active. AID 2014;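 also: calls also rest on retests at 20 µM and on dose response follow-up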
# eIF4H FP inh: inhibitors of RNA binding by human eIF4H; Q15056; eIF4H fluorescence polarization binding assay; inhibition, % at 35 µM; 0.94% of 290,000 active; AID 2012;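 also: calls also rest on retests at 20 µM and on dose response follow-up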
# The depositor's hits bear a star; ? = inconclusive; · = no result shown. An excerpt weighted towards active compounds, which were near 4.7% of everything screened. Unless noted, no rule for the calls is given here.
SMILES,Efflux pump mplx,MLLE-PAM2 inh,UBC9 SUMO inh,ALR inh,PABP polyA inh,eIF4H FP inh
CC(=O)NS(=O)(=O)c1ccc(NC(=O)c2cc(-c3cccs3)nc3ccccc23)cc1,0,0,24,-4,-13,-2
CCOC(=O)c1nn(-c2ccc3c(c2)CCN3C(C)=O)cc1O,0,-3,52*,?,-5,-11
c1c2c(cc3sc(N4CCCCC4)nc13)OCO2,0,15,-25,99*,4,2
C=CCOc1ccc(CNC(C)(C)CO)cc1OCC,0,1,15,-11,-3,3
O=c1[nH]c(/C=C\c2cccc(F)c2)nc(O)c1[N+](=O)[O-],0,11,6,91*,13,0
Cc1[nH]n(-c2ccccc2)c(=O)c1C(C[N+](=O)[O-])c1ccc(Cl)cc1 (stereo not given),0,24,9,·,0,-4
CC1=NN(C(=O)c2ccccc2-n2cccc2)C(O)(C(F)(F)F)C1 (stereo not given),0,-8,-1,12,13*,54*
COCCCn1c(C(=O)N2CCOCC2)cc2c(=O)n3ccccc3nc21,0,-2,52*,-4,-6,-4
COc1ccccc1NC(=O)CSc1nc2nc(C)cc(C)c2c(=O)[nH]1,0,23,23,91*,10,-3
Cc1ccc(-c2nc(CS(=O)(=O)CC(=O)NCCN3CCOCC3)c(C)o2)cc1,0,6,-3,-3,-3,-12
Cc1oc(-c2ccccc2Cl)nc1CS(=O)CC(=O)NCc1ccc2c(c1)OCO2 (stereo not given),0,8,-1,82*,-2,-16
C[C@@H]1CN([C@@H](C)CO)C(=O)c2cc(Br)cnc2O[C@H]1CN(C)C(=O)Nc1ccc2c(c1)OCO2,·,-9,·,·,·,·
CCCCNC(=O)c1sc(=S)n2c1[nH]c(=O)c1ccccc12,0,28,8,·,18,-1
COc1ccc(-n2c(SCC(=O)Nc3ccccc3OC)nc(O)cc2=O)cc1,0,9,27,29,1,-2
COc1ccccc1OCCN1C(=O)S/C(=C\c2ccco2)C1=O,0,0,1,-7,-11,-13
COc1cccc(C(=O)Nc2ccc(NC(=O)C3C4C=CC(C4)C3C(=O)O)cc2)c1 (stereo not given),0,-5,-5,-16,2,-2
Cn1c(=O)c2c(nc(C(O)c3ccccc3)n2C)n(C)c1=O (stereo not given),·,11,·,·,·,·
C(=N\Nc1nc2ccccc2[nH]1)/c1cccs1,0,-100,1,99*,-18,-2
C=CCn1c(SCc2ccc(C(=O)O)cc2)nc2sc(C)c(C)c2c1=O,0,-53,27,99*,4,0
COc1ccc(-c2nc(CSCC(=O)NC3CCCc4ccccc43)c(C)o2)cc1 (stereo not given),0,14,-14,?,-6,-1
COC(=O)c1ccc2c(=O)sc(N3CCC(C(N)=O)CC3)nc2c1,0,44*,17,-8,-7,-9
O=C(c1ccccc1)c1ccc(Oc2ccc([N+](=O)[O-])cc2[N+](=O)[O-])cc1,·,12,·,·,·,·
O=C(N/N=C/c1cc(Br)ccc1O)c1cccc(N2CCCC2=O)c1,0,0,13,1,1,10
c1ccc(CN2CCOCC2)nc1,·,-10,·,·,·,·
CCOc1cnn(Cc2ccccc2)c(=O)c1SCc1ccccc1,0,12,-7,-3,-3,-4
SMILES,Efflux pump mplx,MLLE-PAM2 inh,UBC9 SUMO inh,ALR inh,PABP polyA inh,eIF4H FP inh
O=C(O)c1cccc(N/N=C/c2cccc3ccccc23)c1,0,-4,17,99*,2,-4
NCCCCCc1nnc(SCC(=O)Nc2cccc(Cl)c2)o1,0,13,7,92*,2,-9
CC(NC(=O)C(=O)N1CCCCC1)C(c1cccs1)N1CCN(c2ccccc2)CC1 (stereo not given),0,-4,14,99*,2,-21
O=C(CSc1ncc(S(=O)(=O)c2ccccc2)c(=O)[nH]1)Nc1ccccc1Cl,0,-3,21,78*,-1,-5
Cc1c(Cl)cccc1NC(=O)C1CC2CCC1C2 (stereo not given),0,-4,·,-1,·,·
CCOC(=O)c1c(NC(=O)COc2cccc3c2CCN(C)C3=O)sc2c1CCC2,0,-7,-28,87*,-8,6

# Screening data: PubChem BioAssay, several laboratories
